Measurements as given in PubChem BioAssay (Tox21).
Values joined by “and” are separate entries in the source; they are usually repeats but may differ in a detail not shown here. Equal entries are not always repeated. Records with an inconclusive call do not appear. Unmarked numbers belong to inactive results. Active and inactive are the calls of the source. The call rests on the fitted dose curve; in most records, active means well fitted inhibition curve with a large enough effect in the repeat runs; inconclusive means weak or mixed curves, or effect the other way; inactive means no such curve, though single readings can be large or run the other way.

Each compound was assayed against Nuclear receptor subfamily 1 group I member 3 (Homo sapiens) (UniProt Q14994) (assay: qHTS assay to identify small molecule antagonists of the constitutive androstane receptor (CAR) signaling pathway (AID 1224838;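 further: HepG2 cells stably expressing hCAR with CYP2B6 luciferase reporter stimulated by CITCO; nearly all actives have a fitted effect of over 40% in size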)). Conditions: HepG2-CYP2B6-hCAR luciferase, CITCO-stimulated, 24 h; series mostly up to 92.4 µM; activity, negative = inhibition: at the top concentration.
Excerpt: U.S. Tox21 Program National Center for Advancing Translational Sciences [NCATS] NIH Chemical Genomics Center [NCGC] U.S. Environmental Protection Agency [EPA] National Institutes of Environmental Health Sciences [NIEHS] National Toxicology Program [NTP] U.S. Food and Drug Administration [FDA] Tox21 Assay Overview: The constitutive androstane receptor (CAR) is a nuclear receptor which regulates multiple drug metabolizing enzymes (DMEs) and transporters. Activating CAR will generally increase the transcription and subsequent translation of CYP2B6 and CYP3A4. These two DMEs represent about 50% of the drug metabolizing potential in the body. When CAR is deactivated, the metabolizing potential in the body will decrease, subsequently increasing the toxicity in the body or lowering the therapeutic potential of a pro-drug. Recently, there have also been studies performed indicating CARs role in energy metabolism and cancer therapy. Therefore, inhibiting CARs activity could have a potential effect on diabetes and cancer. Identifying environmental toxins and compounds which modulate CAR, through the use of the Tox21 10K compound collection, will be an important step in determining the toxicity and potential therapeutic effects these factors will have on the human body.
Tox21 Assay Protocol Summary: A double-stable (hCAR and CYP2B6-2.2kb) transfected cell line, derived from human hepatoma (HepG2) cells, was utilized for the duration of the quantitative high-throughput screens. The HepG2-CYP2B6-hCAR cells suspended in DMEM culture medium supplemented with 10% FBS, 5 ug/mL blasticidin, 0.5 mg/mL geneticin, 100 U/mL penicillin and 100 ug/mL streptomycin were dispensed at 2500 cells/4 uL/well in 1536-well white solid bottom plates using a Multidrop Combi. After the assay plates were incubated at 37 C/5% CO2 for 4 hrs, 23 nL of compounds at 15 concentrations (from 5-48 columns) or positive control (from 1 to 4 columns) were transferred to the assay plates using a Pintool station. One uL of CITCO, was added using a Flying Reagent Dispenser to generate a final concentration of 50 nM CITCO inside each well. After a 24 hr incubation period at 37 C/5% CO2, four uL of ONE-Glo reagent was added into the assay plates using a Flying Reagent Dispenser. After a 30 min incubation period at room temperature, the luminescence intensity in the assay plates was measured using a ViewLux plate reader.
On the % scale 0 is the no-effect control and ±100 the full control effect; potency means the concentration at half of the fitted maximal effect.

Nuclear receptor subfamily 1 group I member 3 (Homo sapiens), sequence (Q14994 whole entry, looked up): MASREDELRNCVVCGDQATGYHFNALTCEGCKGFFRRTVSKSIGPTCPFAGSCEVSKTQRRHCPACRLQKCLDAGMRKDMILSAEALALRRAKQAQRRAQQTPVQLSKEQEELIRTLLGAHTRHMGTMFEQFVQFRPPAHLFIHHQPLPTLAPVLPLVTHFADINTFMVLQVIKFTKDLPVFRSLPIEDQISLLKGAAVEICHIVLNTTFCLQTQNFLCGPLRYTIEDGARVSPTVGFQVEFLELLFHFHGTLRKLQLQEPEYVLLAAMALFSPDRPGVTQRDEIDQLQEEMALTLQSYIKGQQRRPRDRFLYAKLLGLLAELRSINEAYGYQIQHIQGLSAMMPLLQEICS

First: CCCCCCCCCBr
Second: CCCN(CC)CC1COC2(CCC(C(C)(C)C)CC2)O1 (stereo not given)
The “activity, negative = inhibition” value of the first is higher: 0.18% for the first, -9.57% for the second.

Going from `Clc1ccc(-c2ccc(Cl)c(Cl)c2Cl)c(Cl)c1Cl` to `Fc1cccc(Cl)c1CCl`, the “activity, negative = inhibition” value rises from 13.7% to 19.8%.

Going from `CCOC(=O)c1ccccc1S(=O)(=O)NC(=O)Nc1nc(Cl)cc(OC)n1` to `CCS(=O)(=O)c1cccnc1S(=O)(=O)NC(=O)Nc1nc(OC)cc(OC)n1`, the “activity, negative = inhibition” value rises from -4.22% to 120%.

Going from `CC(C)(C)C(O)C(Oc1ccc(-c2ccccc2)cc1)n1cncn1` (stereo not given) to `CC(C)(C)C(O)/C(=C\c1ccc(Cl)cc1Cl)n1cncn1` (stereo not given), the “activity, negative = inhibition” value rises from 24.3% to 106%.

First: CCN
Second: C=CCOC(N)=O
The “activity, negative = inhibition” value of the first is lower: -1.4% for the first, 3.79% for the second.

Going from `N#CNC#N` to `N#C/C=C/C#N`, the “activity, negative = inhibition” value rises from 0.474% to 66.1%.

First: ClC1=C(Cl)[C@]2(Cl)[C@@H]3[C@@H](Cl)[C@@H](Cl)C[C@@H]3[C@@]1(Cl)C2(Cl)Cl
Second: C[C@]12CC[C@H]3[C@@H](CCC4=CC(=O)CC[C@@]43C)[C@@H]1CC[C@@H]2O
The “activity, negative = inhibition” value of the first is higher: -0.567% for the first, -0.587% for the second.

First: [Cl][Sb]([Cl])[Cl]
Second: ClC(Cl)=C(Cl)Cl
The “activity, negative = inhibition” value of the first is higher: 12.4% for the first, -4.5% for the second.

Going from `CNC(C)Cc1ccc2c(c1)OCO2` (stereo not given) to `CC(=O)/C=C/c1ccc2c(c1)OCO2`, the “activity, negative = inhibition” value rises from -23.7% to 26.7%.

Compared with `Cc1cc(C(C)(C)c2cc(C)c(O)c(C)c2)cc(C)c1O`, `Cc1cc(C)c(C2=C(OC(=O)CC(C)(C)C)C3(CCCC3)OC2=O)c(C)c1` is higher in “activity, negative = inhibition” value: -13.6% for the first, -4.38% for the second.

First: CS(=O)(=O)c1ccc(C(=O)C2C(=O)CCCC2=O)c([N+](=O)[O-])c1
Second: O=[N+]([O-])c1cc([N+](=O)[O-])c2ccccc2c1
The “activity, negative = inhibition” value of the first is lower: 42% for the first, 236% for the second.

Compared with `CC1(c2ccc(Oc3ccccc3)cc2)OC(=O)N(Nc2ccccc2)C1=O` (stereo not given), `CC1(C)[C@H](C(=O)O[C@H](C#N)c2cccc(Oc3ccccc3)c2)[C@@H]1/C=C(\Cl)C(F)(F)F` is lower in “activity, negative = inhibition” value: -18.3% for the first, -23.9% for the second.

Compared with `CC(C)N1C(=O)N(c2ccccc2)CSC1=NC(C)(C)C`, `SCc1ccco1` is higher in “activity, negative = inhibition” value: -3.92% for the first, 27.1% for the second.

With `ClC1=C(Cl)C2(Cl)C3C(Cl)C=CC3C1(Cl)C2(Cl)Cl` (stereo not given) the Potency was “inactive”.
For `O=C(O)C1C2CCC(O2)C1C(=O)O` (stereo not given), the Potency was 49.2 µM (active) and 44.5 µM (active).
With `N#CCCC(Br)(C#N)CBr` (stereo not given) the Potency was 68.6 µM (active).
For `CC(O)C#N` (stereo not given), the Potency was 30.6 µM (active).
In the case of `O=c1ssc(Cl)c1Cl`, the Potency is reported as 54.5 µM (active).
In the case of `[Hg+2].[I-].[I-]`, the Potency is reported as 30.6 µM (active).
For `[Cl][Sn]([c]1ccccc1)([c]1ccccc1)[c]1ccccc1`, the Potency was 0.206 µM (active).
`CC(C)(C)c1cc([N+](=O)[O-])cc(C(C)(C)C)c1O` was tested, and the Potency was 27.3 µM (active).
With `O=CC(Br)(Br)Br` the Potency was 30.5 µM (active).
In the case of `O=C(CCCN1CCC2(CC1)C(=O)NCN2c1ccccc1)c1ccc(F)cc1`, the Potency is reported as 7.5 µM (active).
With `O=C(CCl)Nc1ccccc1` the Potency was 54.5 µM (active).
For `COc1cc(C=O)cc2c1[C@H](COC(N)=O)[C@]1(OC(C)=O)ON2C[C@H]2[C@@H]1N2C(C)=O`, the Potency was 0.0486 µM (active).

Going from `COc1cc(N)c(Cl)cc1C(=O)NC1CN2CCC1CC2` (stereo not given) to `Clc1ccc(CO/N=C(\Cn2ccnc2)c2ccc(Cl)cc2Cl)c(Cl)c1`, the “activity, negative = inhibition” value rises from 4.8% [at 42.5 µM] to 119% [at 42.5 µM].
